The text below walks through data of publication PMC5540273 (PLoS ONE, 2017).

The structures appear in SMILES notation. Where “and” joins values, the source holds several entries; their conditions need not be identical. Equal values may be shown once. Read-outs that look alike come from different tables or passages of the source.

In experiment [1] the test system is TIE1. As to conditions: concentration: 1 μM, replicates: in singlicate; n = 1.
The subject of experiment [2] is T1, TIE2.
T1 construct: gene TEK
To be noted: concentration: 1 μM, replicates: in singlicate, n = 1.

The test system of experiment [3] is TLK1. As to conditions: concentration: 1 μM, replicates: in singlicate, n = 1.
Experiment [4] concerns TLK2. As to conditions: concentration: 1 μM, replicates: in singlicate, n = 1.
The subject of experiment [5] is TNIK. As to conditions: concentration: 1 μM, replicates: in singlicate, n = 1.
For experiment [6], the system named is TNK1. To be noted: concentration: 1 μM, replicates: in singlicate, n = 1.
The test system of experiment [7] is TNK2. As to conditions: concentration: 1 μM, replicates: in singlicate; n = 1.
The test system of experiment [8] is TNNI3K. To be noted: concentration: 1 μM, replicates: in singlicate, n = 1.
Experiment [9] deals with T2, TRKA.
T2 construct: gene NTRK1
As to conditions: concentration: 1 μM, replicates: in singlicate, n = 1.

For experiment [10], the system named is TRKB. To be noted: concentration: 1 μM, replicates: in singlicate, n = 1.
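Also: KINOMEscan kinase panel screen.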

Regarding `Cl.c1ccc(Cn2ccc3cc(Nc4ncnc5ccccc45)ccc32)cc1` [GW275568], the “%Inh” value in [1] is on record as 0%; in [2], 0%; in [3], 19%; in experiment [4] it was 0%; in experiment [5], 0%; in [6], 0%. In addition, the “%Inh” value is given as 12% in experiment [7], 18% in experiment [8], 5% in experiment [9] and 0% in experiment [10].

For `Clc1cc(Nc2ncnc3cc[nH]c23)ccc1OCc1ccccn1`, the “%Inh” value is reported as 10% in experiment [1]; 23% in experiment [2]; 26% in experiment [3]; 4% in experiment [4]; 22% in [5]; 0% in [6]. The “%Inh” value in experiment [7] was 5%; in experiment [8], 2%; in experiment [9] it was 2%; in experiment [10], 12%.

Turning to `COc1ccc(-c2nc3n(c2-c2ccncc2)CCC3)cc1` [SKF-104493], the “%Inh” value in experiment [1] was 0%; in experiment [2] (1 µM) it was 0% and 2%; in experiment [3] (1 µM), 7% and 0%; in [4] (1 µM), 0% and 24%; in [5] (1 µM), 0% and 11%; in experiment [6] (1 µM) it was 6% and 0%. Moreover, the “%Inh” value in experiment [7] is 0%; in [8] (1 µM), 25% and 6%; in experiment [9] (1 µM) it was 0% and 32%; in experiment [10] (1 µM), 13% and 0%.

With `COc1ccc(-c2oc3ncnc(N)c3c2-c2ccc(OC)cc2)cc1` [SB-589132], the “%Inh” value stood at 1% in experiment [1]; 9% in experiment [2]; 0% in experiment [3]; 0% in experiment [4]; 0% in experiment [5]; 45% in [6]. For the same molecule, the “%Inh” value stood at 44% in [7], 50% in experiment [8], 52% in [9] and 74% in experiment [10].

Consider `Fc1ccc(Nc2nccc(-c3c(-c4ccc(Cl)cc4)nn4ncccc34)n2)cc1F` [GW829058], for which the “%Inh” value in [1] worked out at 38%; in experiment [2], 18%; in experiment [3], 0%; in [4] it was 12%; in experiment [5] it was 89%; in experiment [6] it was 24%. The “%Inh” value worked out at 0% in [7], 3% in [8], 13% in [9] and 0% in experiment [10].

Take `Fc1cccc(COc2ccc(Nc3ncnc4nn5ccccc5c34)cc2Cl)c1` [GW689066]: the “%Inh” value in [1], in experiment [2], in [3], in [4], in [5] and in experiment [6] was 0% each time. For the same molecule, the “%Inh” value in experiment [7] was determined as 10%; in experiment [8] it was 0%; in [9] it was 0%; in [10] it was 22%.

Regarding `NC(=O)c1sc(-n2cnc3ccccc32)cc1OCc1ccccc1F` [GSK1024306], the “%Inh” value in experiment [1] came out at 2%; in [2] it was 0%; in experiment [3], 0%; in [4], 0%; in [5], 56%; in experiment [6], 0%. The “%Inh” value is on record as 9% in experiment [7], 18% in experiment [8], 51% in experiment [9] and 0% in [10].

In the case of `O=C(Nc1ccccc1)Nc1ccc(Oc2ccc3nccn3n2)cc1`, the “%Inh” value in [1] is listed as 13%; in [2] it was 46%; in experiment [3], 0%; in experiment [4] it was 0%; in experiment [5], 0%; in experiment [6] it was 43%. Also, the “%Inh” value in experiment [7] was determined as 10%; in experiment [8], 82%; in experiment [9] it was 0%; in experiment [10], 0%.

With `C[C@@H]1CCN(C(=O)CO)C[C@@H]1N(C)c1ncnc2[nH]ccc12`, the “%Inh” value in experiment [1] is 3%; in experiment [2], 2%; in experiment [3], 0%; in experiment [4], 0%; in experiment [5] it was 6%; in experiment [6], 62%. The “%Inh” value in experiment [7] stood at 0%; in [8], 0%; in experiment [9], 15%; in [10], 10%.

Regarding `Cl.c1ccc(Cn2ncc3cc(Nc4ncnc5ccccc45)ccc32)cc1` [GW273749], the “%Inh” value in experiment [1] turned out to be 0%; in experiment [2], 0%; in experiment [3], 15%; in experiment [4] it was 0%; in experiment [5] it was 0%; in experiment [6], 0%. In addition, the “%Inh” value in [7] is listed as 12%; in experiment [8] it was 0%; in [9] it was 0%; in experiment [10], 0%.

As to `CCc1nc(-c2cccc(N(C)S(=O)(=O)c3ccccc3)c2)c(-c2ccnc(Nc3ccc(N4CCN(C(C)=O)CC4)nc3)n2)s1` [GSK1645895], the “%Inh” value in [1] was 5%; in [2], 18%; in experiment [3], 26%; in experiment [4] it was 20%; in [5], 4%; in experiment [6] it was 29%. The “%Inh” value in [7] is given as 3%; in experiment [8], 0%; in experiment [9] it was 0%; in experiment [10] it was 0%.

`OCCOCCn1ccc2ncnc(Nc3ccc(Oc4cccc(Cl)c4)c(Cl)c3)c21`: the “%Inh” value in [1] is recorded as 0%; in [2] it was 31%; in experiment [3] it was 0%; in [4], 0%; in experiment [5], 0%; in experiment [6], 0%. Moreover, the “%Inh” value in experiment [7], in [8], in experiment [9] and in [10] was 0% throughout.

For `Cn1ccc2ncnc(Oc3ccc(NC(=O)Nc4cccnc4)c(Cl)c3)c21`, the “%Inh” value in experiment [1] is 18%; in [2], 0%; in experiment [3] it was 13%; in experiment [4], 0%; in experiment [5], 1%; in experiment [6] it was 0%. For the same molecule, the “%Inh” value in [7], in [8], in experiment [9] and in experiment [10] was 0% throughout.

Turning to `C[C@H]1CC[C@@H](C(=O)Nc2ccccc2)CN1c1cc(-c2ccc3c(N)n[nH]c3c2)nc(N)n1` [GSK2283293], the “%Inh” value was 26% in experiment [1]; 0% in experiment [2]; 4% in [3]; 0% in experiment [4]; 0% in [5]; 0% in [6]. Also, the “%Inh” value amounted to 17% in experiment [7], 0% in experiment [8], 0% in [9] and 0% in experiment [10].

In the case of `Clc1ccc(-c2cc(-c3c[nH]nc3-c3ccccn3)ccn2)cc1` [GW681251], the “%Inh” value in [1] stood at 33%; in experiment [2], 0%; in experiment [3], 0%; in experiment [4], 0%; in [5] it was 80%; in [6], 0%. Also, the “%Inh” value in [7] is 0%; in experiment [8] it was 17%; in experiment [9], 0%; in experiment [10], 0%.
